In all, about 33,000 sequences were measured (“e-score”: median about -0.05, highest 2% from about 0.38 on). Many of the other results were omitted from the sample, so the highest values are more common in it than they were.

This assay has as its target T1, SIX1-Q177R homeodomain (human, UniProt Q15475 108-198, Q177R).
T1 sequence: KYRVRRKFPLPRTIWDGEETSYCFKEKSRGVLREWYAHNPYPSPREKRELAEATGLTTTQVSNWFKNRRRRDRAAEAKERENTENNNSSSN
The assay is described as follows: universal protein binding microarray; Universal all-10-mer PBM (8x60K, AMADID 030236), 300 nM GST-tagged protein, Alexa Fluor 488 anti-GST; buffer, salt, pH and temperature not stated (as in Berger); high values mean tight binding. Conditions: protein: ivt; tags: N-terminal GST; dsDNA, one strand shown. The procedure, abridged: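 Duplicate protein binding microarrays (universal 'all 10-mer', 8×60K format) were incubated with GST-tagged homeodomains at 300 nM final concentration. Binding was quantified as 8-mer E-scores with the Universal PBM Analysis Suite.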
As for ACACACTC, the binding signal came out at 0.314 ± 0.0291 E-score.

As to ACACAAGG, the binding signal is 0.155 ± 0.0571 E-score.

As for ATAGGTAC, the binding signal was 0.166 ± 0.021 E-score.

For ACTGTGCA, the binding signal was 0.195 ± 0.0266 E-score.

As to ACACTGGC, the binding signal was determined as 0.379 ± 0.00546 E-score.

For ACTGAGTG, the binding signal was 0.1766 ± 0.000721 E-score.

Consider ACCTGGGG, for which the binding signal came to 0.21 ± 0.0103 E-score.

For the sequence GAGACACA, the binding signal stood at 0.241 ± 0.0428 E-score.

Turning to AAGTGTAT, the binding signal turned out to be 0.317 ± 0.0537 E-score.

Consider AACCAGTG, for which the binding signal came to 0.183 ± 0.00569 E-score.

Consider CACTTACG, for which the binding signal came to 0.206 ± 0.0274 E-score.

With CTGTGCAC, the binding signal amounted to 0.216 ± 0.0216 E-score.

With AAAAGTGT, the binding signal stood at 0.274 ± 0.0858 E-score.

AGGGTGCG: the binding signal was determined as 0.226 ± 0.0208 E-score.

Turning to ACGATACC, the binding signal worked out at 0.3575 ± 0.00339 E-score.

On to GGTGCCAC, for which the binding signal was found to be 0.195 ± 0.0196 E-score.

For the sequence GCGACCCC, the binding signal was 0.212 ± 0.0261 E-score.

As to GGTTAACA, the binding signal was determined as 0.224 ± 0.0235 E-score.

In the case of CTCGTGTC, the binding signal was 0.409 ± 0.0114 E-score.

Take GAATACAC: the binding signal was found to be 0.408 ± 0.0236 E-score.

As for AGACACTG, the binding signal turned out to be 0.341 ± 0.0138 E-score.

CGACACAA: the binding signal was determined as 0.201 ± 0.104 E-score.

As for CCTGAACA, the binding signal was 0.254 ± 0.00385 E-score.

CACCTCTG: the binding signal was 0.2874 ± 0.00224 E-score.

Consider GATCCACA, for which the binding signal was 0.157 ± 0.00291 E-score.

Regarding CGCACCCA, the binding signal came out at 0.193 ± 0.0349 E-score.

On to CACCACCC, for which the binding signal was found to be 0.3364 ± 0.00314 E-score.

As to ATCGCGGG, the binding signal was determined as 0.167 ± 0.0319 E-score.

Consider AAGACACC, for which the binding signal is 0.4713 ± 0.00312 E-score.

For CCCACCAC, the binding signal stood at 0.158 ± 0.0233 E-score.

Turning to CGTAGCAC, the binding signal came out at 0.17194 ± 0.000163 E-score.

With ATTCGACA, the binding signal stood at 0.163 ± 0.00531 E-score.

For the sequence AACACTGG, the binding signal turned out to be 0.37323 ± 0.000191 E-score.

As for AACTGGTG, the binding signal stood at 0.364 ± 0.0186 E-score.

With CACCGTAG, the binding signal is 0.255 ± 0.00273 E-score.

Take TACTCCGA: the binding signal turned out to be 0.211 ± 0.0155 E-score.

As to GGGTAACC, the binding signal stood at 0.196 ± 0.00371 E-score.

As to CACCATAA, the binding signal turned out to be 0.303 ± 0.015 E-score.

Turning to ACACCAGT, the binding signal worked out at 0.48 ± 0.008 E-score.

CCCTACCC: the binding signal is 0.185 ± 0.00683 E-score.

With CACCGTGG, the binding signal was determined as 0.333 ± 0.0206 E-score.

For the sequence CACACGCC, the binding signal stood at 0.252 ± 0.0122 E-score.

In the case of AGTGTAAT, the binding signal was determined as 0.413 ± 0.0369 E-score.

As to TACTGACA, the binding signal was found to be 0.22 ± 0.0513 E-score.

For AACCCAGA, the binding signal worked out at 0.214 ± 0.0243 E-score.

CACTTAGC: the binding signal is 0.179 ± 0.029 E-score.

Regarding ACACCGAC, the binding signal is 0.475 ± 0.00507 E-score.

As for CACTCACC, the binding signal turned out to be 0.242 ± 0.0149 E-score.

As for ACCCTCGG, the binding signal came out at 0.2 ± 0.0194 E-score.

Consider AGGGAGTC, for which the binding signal was 0.239 ± 0.00436 E-score.

With CCCTAGTA, the binding signal came to 0.18 ± 0.00712 E-score.

For the sequence AAGAGTTA, the binding signal was 0.172 ± 0.0103 E-score.

CACGCACG: the binding signal was 0.304 E-score.

Regarding CACGTGAC, the binding signal stood at 0.258 ± 0.0152 E-score.

Take CCCGCACA: the binding signal was determined as 0.228 ± 0.0266 E-score.

In the case of AGGGGTCC, the binding signal is 0.178 ± 0.00987 E-score.

Take CCCCTCAA: the binding signal amounted to 0.161 ± 0.0276 E-score.

Take GCTCACAC: the binding signal was determined as 0.276 ± 0.0114 E-score.

Take GTGTAGGA: the binding signal is 0.4 ± 0.00559 E-score.

For the sequence ATAGTGTA, the binding signal is 0.391 ± 0.0352 E-score.

For CGAGTGGA, the binding signal is 0.166 ± 0.0322 E-score.

For the sequence CCGTACAC, the binding signal was 0.418 ± 0.00993 E-score.

As to ATCCGATC, the binding signal amounted to 0.213 ± 0.0309 E-score.

Take ATGAGGGG: the binding signal worked out at 0.195 ± 0.0319 E-score.

GGTTACAC: the binding signal turned out to be 0.4536 ± 0.000905 E-score.

Take AAGGATCC: the binding signal stood at 0.178 ± 0.0155 E-score.

As to ATTGATAC, the binding signal was determined as 0.196 ± 0.00402 E-score.

Regarding AGTAACCC, the binding signal was found to be 0.201 ± 0.0162 E-score.

ACACCGAG: the binding signal came to 0.4783 ± 0.00449 E-score.

Consider CACGACGG, for which the binding signal came to 0.182 ± 0.0214 E-score.

Take ACGCGAGT: the binding signal came to 0.162 ± 0.045 E-score.

On to TGTGTAAA, for which the binding signal came to 0.235 ± 0.0184 E-score.

In the case of CTCGCCCC, the binding signal worked out at 0.173 ± 0.0101 E-score.

For CGTGGTGC, the binding signal is 0.187 ± 0.0118 E-score.

In the case of ACCCCAAA, the binding signal is 0.205 ± 0.0372 E-score.

In the case of CTGAACAC, the binding signal came out at 0.4224 ± 0.00137 E-score.

Take CACCTAAG: the binding signal was 0.263 ± 0.00735 E-score.

For CACCTACG, the binding signal amounted to 0.232 ± 0.0231 E-score.

Turning to CGACACCC, the binding signal turned out to be 0.488 ± 0.01 E-score.

Turning to CTAACACA, the binding signal is 0.209 ± 0.00581 E-score.

With CACGCGCA, the binding signal came out at 0.212 ± 0.0332 E-score.

Turning to ACACCTAG, the binding signal came out at 0.4448 ± 0.00199 E-score.

In the case of CACCGCAA, the binding signal turned out to be 0.284 ± 0.0454 E-score.

For AACACCTG, the binding signal is 0.44457 ± 0.000354 E-score.

For the sequence GCGTGTCC, the binding signal stood at 0.412 ± 0.0188 E-score.

On to ATACTACA, for which the binding signal was found to be 0.257 ± 0.011 E-score.

On to GCGCACCC, for which the binding signal was 0.236 ± 0.0394 E-score.

With ACACTTGA, the binding signal was 0.376 ± 0.0165 E-score.
